Reference: PubChem BioAssay (EPA / NIEHS)
Some structures have more than one record in an assay (separate samples or runs), and their calls can disagree. Active and inactive are the calls of the source. How the source made its calls: active means hit-call score of the fitted dose curve at least 0.9, where 1 is the maximum; inactive means score below 0.9.

experiment: ATG_BRE_CIS: Attagene CIS-FACTORIAL HepG2 Assay for human Bone Morphogenetic Protein (BMP) Response Element (BRE) (AID 2282933); details: HepG2 BMP response element reporter, Attagene transcription factor profiling; actives raise or lower the signal
Experimental: ATG_CIS is a cell-based, multiplexed-readout assay that uses HepG2, a human liver cell line, with measurements taken at 24 hours after chemical dosing in a 24-well plate.ATG_BRE_CIS is one of 52 assay component(s) measured or calculated from the ATG_CIS assay. It is designed to make measurements of mRNA induction, a form of inducible reporter, as detected with fluorescence intensity signals by Reverse transcription polymerase chain reaction (RT-PCR) and Capillary electrophoresis technology.Data from the assay component ATG_BRE_CIS was analyzed into 1 assay endpoint. This assay endpoint, ATG_BRE_CIS, was analyzed with bidirectional fitting relative to DMSO as the negative control and baseline of activity. Using a type of inducible reporter, measures of mRNA for gain or loss-of-signal activity can be used to understand the reporter gene at the transcription factor-level as they relate to the gene SMAD1. Furthermore, this assay endpoint can be referred to as a primary readout, because this assay has produced multiple assay endpoints where this one serves a reporter gene function. To generalize the intended target to other relatable targets, this assay endpoint is annotated to the dna binding intended target family, where the subfamily is Smad protein.
Human liver HepG2 cells are transiently transfected with multiple reporter transcription units (MRTUs) in 6-well plates using FuGene 6 reagent (Roche; 3 ml FuGene/1 mg DNA). The MRTU constructs are regulated by a cis-regulating element (promoter). […] A major difference between the CIS and TRANS system is that in CIS activities of endogenous TFs are measured, whereas the TRANS assay evaluates changes in activities of exogenous, chimeric NR-Gal4 proteins. […] At the end of 24 hour incubation, total RNA was isolated using TriZol reagent (Invitrogen). The isolated RNA is then reverse-transcribed using oligo(dT) primer and Mo-MLV reverse transcriptase (Invitrogen) with DNAse I (Ambion) treatment for 30 min. The one-tenth of the produced cDNA was amplified by PCR using Taq DNA polymerase (Invitrogen) and two reporter sequence-specific primers. The PCR products were fluorescently labeled by primer extension with 6-arboxyfluorescein (6-FAM) 5'-labeled reporter sequence-specific primer (2 min at 95 C, 20 s at 68 C and 10 min at 72 C) and these products were digested with 5U of HpaI (New England Biolabs) for 2h at 37 C. The fragments were purified using Qiaquick PCR columns (Qiagen), analyzed on an ABI 3130xL genetic analyzer (Applied Biosystems) with peak positions identified by using a set of X-rhodamine (ROX)-labeled MapMarker1000 molecular weight standards (BioVentures). The raw capillary electrophoresis data was processed using Attagraph software (Attagene).

**Q.** With CC1(C)C(C=C(Cl)Cl)C1C(=O)OC(C#N)c1ccc(F)c(Oc2ccccc2)c1 (stereo unspecified) as the compound, how does the outcome read?
**A.** The outcome was “inactive”.

**Q.** With COC(=O)c1ccccc1S(=O)(=O)NC(=O)Nc1nc(C)nc(OC)n1 as the compound, how does the AC50 read?
**A.** The AC50 was 27.1 µM (active).

**Q.** What about the outcome of the same compound?
**A.** The outcome was “inactive”.

**Q.** Which outcome does the source give for COP(=S)(OC)Oc1ccc(SC)c(C)c1 here?
**A.** Its outcome is “inactive”.

**Q.** Which AC50 does the source give for CCCN(CCOc1c(Cl)cc(Cl)cc1Cl)C(=O)n1ccnc1 here?
**A.** Its AC50 is 15.1 µM (active).

**Q.** And the outcome?
**A.** The outcome was “inactive”.

**Q.** With N#CN as the compound, how does the outcome read?
**A.** Its outcome is “inactive”.

**Q.** Which outcome does the source give for CCOc1nc(NC)nc(NC(=O)NS(=O)(=O)c2ccccc2C(=O)OC)n1 here?
**A.** Its outcome is “inactive”.

**Q.** For COc1cc(OC)nc(NC(=O)NS(=O)(=O)c2cc(NC=O)ccc2C(=O)N(C)C)n1, which outcome is on record?
**A.** Its outcome is “inactive”.

**Q.** For O=C(O)CCCOc1ccc(Cl)cc1Cl, which outcome is on record?
**A.** The outcome was “inactive”.

**Q.** Which outcome does the source give for O=C(O)C(F)(F)C(F)(F)C(F)(F)C(F)(F)C(F)(F)C(F)(F)C(F)(F)F here?
**A.** Its outcome is “inactive”.

**Q.** With CCC(C)Nc1c([N+](=O)[O-])cc(C(C)(C)C)cc1[N+](=O)[O-] (stereo unspecified) as the compound, how does the outcome read?
**A.** The outcome was “inactive”.

**Q.** Which AC50 does the source give for Cc1cc(C)nc(NC(=O)NS(=O)(=O)c2ccccc2C(=O)OC2COC2)n1 here?
**A.** The AC50 was 91 µM (active).

**Q.** With Oc1cc(Cl)ccc1Oc1ccc(Cl)cc1Cl as the compound, how does the AC50 read?
**A.** Its AC50 is 7.15 µM (active) [middle of 6 runs].

**Q.** And the outcome?
**A.** The outcome was “inactive”.

**Q.** For C[C@H]1[C@H](c2ccc(Cl)cc2)SC(=O)N1C(=O)NC1CCCCC1, which AC50 is on record?
**A.** Its AC50 is 17.7 µM (active).

**Q.** Which outcome does the source give for CNC(=O)Oc1ccccc1OC(C)C here?
**A.** The outcome was “inactive”.

**Q.** With CC[C@H](C)[C@H]1O[C@]2(C=C[C@@H]1C)C[C@@H]1C[C@@H](C/C=C(\C)[C@@H](O[C@H]3C[C@H](OC)[C@@H](O[C@H]4C[C@H](OC)[C@@H](O)[C@H](C)O4)[C@H](C)O3)[C@@H](C)/C=C/C=C3\CO[C@@H]4[C@H](O)C(C)=C[C@@H](C(=O)O1)[C@]34O)O2 (tested in a mixture with another compound) as the compound, how does the outcome read?
**A.** The outcome was “inactive”.

**Q.** With O=C(O)COc1ccc(Cl)cc1Cl as the compound, how does the outcome read?
**A.** Its outcome is “inactive”.

**Q.** For COC(=O)c1ccccc1S(=O)(=O)NC(=O)N(C)c1nc(C)nc(OC)n1, which outcome is on record?
**A.** The outcome was “inactive”.

**Q.** Which outcome does the source give for CC(C)(C)C(O)/C(=C\c1ccc(Cl)cc1Cl)n1cncn1 (stereo unspecified) here?
**A.** The outcome was “inactive”.

**Q.** What does the source list for ClC1C(Cl)C(Cl)C(Cl)C(Cl)C1Cl (stereo unspecified)?
**A.** outcome: inactive; AC50: 10.5 µM (active)

**Q.** With O=C1c2ccccc2C(=O)N1SC(Cl)(Cl)Cl as the compound, how does the outcome read?
**A.** Its outcome is “inactive”.

**Q.** Which AC50 does the source give for CC(C)N(C(=O)COc1nnc(C(F)(F)F)s1)c1ccc(F)cc1 here?
**A.** The AC50 was 34.9 µM (active).

**Q.** With CC(C)OC(=O)Nc1cccc(Cl)c1 as the compound, how does the outcome read?
**A.** The outcome was “inactive”.

**Q.** With O=S1OCC2C(CO1)C1(Cl)C(Cl)=C(Cl)C2(Cl)C1(Cl)Cl (stereo unspecified) as the compound, how does the outcome read?
**A.** The outcome was “inactive”.

**Q.** For O=[N+]([O-])/N=C1\NCCN1Cc1ccc(Cl)nc1, which outcome is on record?
**A.** Its outcome is “inactive”.

**Q.** With COC(=O)c1ccccc1CS(=O)(=O)NC(=O)Nc1nc(OC)cc(OC)n1 as the compound, how does the outcome read?
**A.** Its outcome is “inactive”.

**Q.** For CN1CSC(=S)N(C)C1, which AC50 is on record?
**A.** The AC50 was 15.4 µM (active).

**Q.** For [2H]C1([2H])[n+]2ccccc2-c2cccc[n+]2C1([2H])[2H], which outcome is on record?
**A.** The outcome was “inactive”.

**Q.** For COc1nn(CSP(=S)(OC)OC)c(=O)s1, which outcome is on record?
**A.** Its outcome is “inactive”.

**Q.** For O=C(Nc1ccccc1)Nc1cnns1, which AC50 is on record?
**A.** The AC50 was 50 µM (active).

**Q.** With COP(=O)(OC)OC=C(Cl)Cl as the compound, how does the outcome read?
**A.** Its outcome is “inactive”.

**Q.** For CNC(=O)Oc1cccc(N=CN(C)C)c1, which AC50 is on record?
**A.** The AC50 was 58.3 µM (active).

**Q.** For CCC(C)(NC(=O)c1cc(Cl)c(C)c(Cl)c1)C(=O)CCl (stereo unspecified), which outcome is on record?
**A.** Its outcome is “inactive”.

**Q.** For CCS(=O)(=O)c1cccnc1S(=O)(=O)NC(=O)Nc1nc(OC)cc(OC)n1, which outcome is on record?
**A.** The outcome was “inactive”.

**Q.** Which outcome does the source give for CNC(=O)/C=C(\C)OP(=O)(OC)OC here?
**A.** The outcome was “inactive”.

**Q.** Which outcome does the source give for CCC(C)(C)C(=O)OC1=C(c2ccc(Cl)cc2Cl)C(=O)OC12CCCCC2 here?
**A.** Its outcome is “inactive”.

**Q.** What does the source list for Oc1ccc(Cl)cc1Cc1ccccc1?
**A.** AC50: 9.67 µM (active); outcome: inactive
